Experimental data published in PubChem BioAssay (NCI).
The panel holds about 83,000 compounds, 20% with a hit somewhere; the sample as a whole holds those more often.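 Results are percent growth after 48 hours of single-concentration exposure. 100 means growth as in untreated cells, lower positive values show inhibition; negative values down to -100 show cell death.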 The source made the active and inactive calls. The calls were made as follows: active = growth percent below 10; inactive = the rest.

Experiments:
Experiment in all cases: NCI-60 one-dose screen, 48 h (100 = growth as untreated, 0 = no growth, -100 = all killed)
Conditions in all cases: 10 µM unless noted
NCI-H23 lung = system: NCI-H23 lung
NCI-H226 lung = system: NCI-H226 lung
NCI-H322M lung = system: NCI-H322M lung
HOP-62 NSCLC = system: HOP-62 NSCLC
NCI-H460 lung = system: NCI-H460 lung
NCI-H522 lung = system: NCI-H522 lung
A549/ATCC NSCLC = system: A549/ATCC NSCLC
786-0 renal = system: 786-0 renal
COLO 205 colon = system: COLO 205 colon

Measured: growth

COc1ccc2[nH]c(C(=O)OCc3ccc4c(Cl)cc(Cl)c(O)c4n3)cc2c1
inactive: NCI-H322M lung 54.3% | HOP-62 NSCLC 28.2%
active: NCI-H23 lung -23.9% | NCI-H226 lung -59% | NCI-H460 lung -35.2% | NCI-H522 lung -76.8% | A549/ATCC NSCLC 5.45% | 786-0 renal -83.1% | COLO 205 colon -75%

COc1ccc(/C(C#N)=C/c2cc(OC)c(OC)c(OC)c2)cc1
inactive: NCI-H23 lung 62.3% | NCI-H226 lung 70.6% | NCI-H322M lung 59.7% | HOP-62 NSCLC 46.7% | NCI-H460 lung 16.9% | NCI-H522 lung 15.8% | A549/ATCC NSCLC 32.5% | 786-0 renal 51.2% | COLO 205 colon 24.3%

COc1ccc(-c2ccc(-c3ccc(C(=N)N)cn3)s2)cc1OC
inactive: NCI-H23 lung 94% | NCI-H226 lung 96.3% | NCI-H322M lung 97.7% | HOP-62 NSCLC 91.4% | NCI-H460 lung 99.5% | NCI-H522 lung 100% | A549/ATCC NSCLC 100% | 786-0 renal 100% | COLO 205 colon 103%

O=C(Nc1ccc(Cl)c(Cl)c1)NS(=O)(=O)c1cnccc1Oc1ccc(F)cc1
inactive: NCI-H23 lung 39.3% | NCI-H226 lung 74.9% | NCI-H322M lung 89.2% | HOP-62 NSCLC 80.6% | NCI-H460 lung 44.6% | NCI-H522 lung 20.2% | A549/ATCC NSCLC 28% | 786-0 renal 83.9% | COLO 205 colon 90.4%

O=S(=O)(CC(O)(c1ccccc1)c1ccccc1)CC(O)(c1ccccc1)c1ccccc1
inactive: NCI-H23 lung 88.3% | NCI-H226 lung 84.1% | NCI-H322M lung 59.3% | HOP-62 NSCLC 68.8% | NCI-H460 lung 77.6% | NCI-H522 lung 108% | A549/ATCC NSCLC 94.1% | 786-0 renal 90.2% | COLO 205 colon 90.2%

Cn1c(=O)cc(NC(=O)CN2CCN(c3cc4c(cc3F)c(=O)c(C(=O)O)cn4C3CC3)CC2)[nH]c1=O
inactive: NCI-H23 lung 99.9% | NCI-H226 lung 95.5% | NCI-H322M lung 102% | HOP-62 NSCLC 98.9% | NCI-H460 lung 105% | NCI-H522 lung 91.7% | A549/ATCC NSCLC 98.8% | 786-0 renal 102% | COLO 205 colon 106%
